Assay results: PubChem BioAssay (EPA / NIEHS)
Where “and” joins values, the source holds several entries; their conditions need not be identical. Equal values may be shown once. Results filed as inconclusive are left out. Some compounds were tested as several samples or in several runs, with calls that do not always agree. Calls of active or inactive are those of the source. The calls were made as follows: active = hit-call score of the fitted dose curve at least 0.9, where 1 is the maximum; inconclusive = response in the unintended direction; inactive = score below 0.9.

Legend:
[1] = molecular target: Norway rat Vesicular Monoamine Transporter (VMAT2), neurotransmitter transporter, Slc18a2 (gene 25549) (UniProt Q01827); assay: NVS_TR_rVMAT2: NovaScreen (NVS) Transporter Assay for Norway rat Vesicular Monoamine Transporter (VMAT2), neurotransmitter transporter (AID 2283376);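 also: actives lower the bound radioligand signal below the DMSO level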
Norway rat Vesicular Monoamine Transporter (VMAT2), neurotransmitter transporter, Slc18a2 (gene 25549), sequence (Q01827 whole entry, looked up): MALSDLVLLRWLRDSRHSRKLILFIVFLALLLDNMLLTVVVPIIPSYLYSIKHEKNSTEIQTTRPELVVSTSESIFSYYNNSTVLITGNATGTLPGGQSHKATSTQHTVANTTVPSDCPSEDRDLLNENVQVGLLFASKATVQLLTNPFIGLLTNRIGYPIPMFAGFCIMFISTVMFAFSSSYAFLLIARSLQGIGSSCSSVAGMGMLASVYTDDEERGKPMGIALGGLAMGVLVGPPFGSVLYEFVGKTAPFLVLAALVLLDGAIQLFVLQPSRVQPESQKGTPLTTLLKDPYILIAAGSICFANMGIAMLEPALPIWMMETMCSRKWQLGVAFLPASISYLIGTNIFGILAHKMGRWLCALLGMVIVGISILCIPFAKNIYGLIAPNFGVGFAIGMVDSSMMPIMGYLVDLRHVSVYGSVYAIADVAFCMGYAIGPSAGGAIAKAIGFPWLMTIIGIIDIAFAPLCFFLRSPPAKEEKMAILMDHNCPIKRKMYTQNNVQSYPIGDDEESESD
In short: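 Using rat forebrain membranes, specific radioligand binding to VMAT2 was measured by filtration and scintillation counting after 1 hour. Chemicals screened at 25 uM in duplicate, actives retested in concentration series, DMSO baseline.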

[2] = TOX21_p53_BLA_p2_viability: Viability Assessment in the Tox21 HCT-116 p53 Agonism Beta-lactamase Assay, Phase 2 (AID 2283591);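 also: compound exposure lasted 16 h at 37 °C; actives lower the ATP signal meaning cytotoxicity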
In short: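 Cytotoxicity readout: CellTiter-Glo ATP luminescence, 30 min at room temperature, after the beta-lactamase read. Cells were HCT116 exposed 16 h at 37C to compounds pin-transferred at 217-fold dilution from DMSO stocks.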

[3] = molecular target: Cellular tumor antigen p53 (Homo sapiens) (UniProt P04637); assay: TOX21_p53_BLA_p2_ratio: Tox21 HCT-116 p53 Agonism Beta-lactamase Assay, Ratio, Phase 2 (AID 2283592)
Cellular tumor antigen p53 (Homo sapiens), sequence (P04637 whole entry, looked up): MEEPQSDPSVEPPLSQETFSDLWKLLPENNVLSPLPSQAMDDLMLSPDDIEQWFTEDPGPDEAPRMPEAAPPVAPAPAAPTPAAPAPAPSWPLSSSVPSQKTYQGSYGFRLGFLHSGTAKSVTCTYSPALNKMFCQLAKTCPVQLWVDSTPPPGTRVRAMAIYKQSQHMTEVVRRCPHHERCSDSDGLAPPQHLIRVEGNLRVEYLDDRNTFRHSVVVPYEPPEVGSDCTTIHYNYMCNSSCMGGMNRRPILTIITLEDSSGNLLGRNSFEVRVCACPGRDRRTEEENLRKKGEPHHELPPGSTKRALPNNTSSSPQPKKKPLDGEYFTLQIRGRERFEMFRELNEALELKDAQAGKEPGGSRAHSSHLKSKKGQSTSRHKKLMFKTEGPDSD
In short: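 Ratio endpoint: beta-lactamase cleavage of CCF4-AM, blue (460 nm) over green (530 nm). HCT116 reporter line; 16 h treatment, 37C; substrate 2 h RT.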

[4] = TOX21_p53_BLA_p3_viability: Viability Assessment in the Tox21 HCT-116 p53 Agonism Beta-lactamase Assay, Phase 3 (AID 2283593);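 also: cells exposed to compound for 16 h before reading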
In short: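 Cellular ATP was quantified by CellTiter-Glo luminescence, read after 30 min at room temperature. Beforehand, HCT116 cells (4000/well) received compound 5 h post-seeding, 217-fold diluted from DMSO, then incubated 16 h at 37C.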

[5] = molecular target: Cellular tumor antigen p53 (Homo sapiens) (UniProt P04637); assay: TOX21_p53_BLA_p3_ratio: Tox21 HCT-116 p53 Agonism Beta-lactamase Assay, Ratio, Phase 3 (AID 2283596)
In short: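 Cells were seeded at 4000/well, rested 5 h at 37C, then dosed with DMSO compound solutions (217-fold dilution) for 16 h. CCF4-AM substrate was loaded for 2 h at room temperature, and the 460/530 nm emission ratio was fitted for gain of signal versus DMSO.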

[6] = TOX21_p53_BLA_p4_viability: Viability Assessment in the Tox21 HCT-116 p53 Agonism Beta-lactamase Assay, Phase 4 (AID 2283597);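 also: hits lower the luminescence signal meaning cytotoxicity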
In short: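 Cytotoxicity was inferred from loss of CellTiter-Glo luminescence. HCT116 cells had been dosed with compounds after 5 h plating, incubated 16 h at 37C and 5% CO2, and exposed to the CCF4-AM substrate for 2 h.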

[7] = molecular target: Cellular tumor antigen p53 (Homo sapiens) (UniProt P04637); assay: TOX21_p53_BLA_p5_ratio: Tox21 HCT-116 p53 Agonism Beta-lactamase Assay, Ratio, Phase 5 (AID 2283599)
In short: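 Beta-lactamase reporter ratio (blue 460 nm over green 530 nm, 405 nm excitation) after 2 h CCF4-AM loading, in HCT-116 cells exposed 16 h at 37 C to compounds pinned at 217-fold dilution. Increases relative to DMSO baseline scored.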

[8] = TOX21_p53_BLA_p5_viability: Viability Assessment in the Tox21 HCT-116 p53 Agonism Beta-lactamase Assay, Phase 5 (AID 2283600)
In short: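 Luciferase-coupled ATP quantitation of cells treated for 16 h (37C, 5% CO2) with test chemicals delivered in DMSO via a 217-fold dilution; 4000 cells/well; reagent incubated 30 min at room temperature before luminescence reading.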

[9] = molecular target: Cellular tumor antigen p53 (Homo sapiens) (UniProt P04637); assay: TOX21_p53_BLA_p4_ratio: Tox21 HCT-116 p53 Agonism Beta-lactamase Assay, Ratio, Phase 4 (AID 2283601)
In short: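 Signal is the blue/green (460nm/530nm) ratio of cleaved versus uncleaved CCF4-AM substrate, read after 2 h substrate loading. Cells were HCT116 carrying the p53-responsive beta-lactamase reporter, dosed 16 h at 37C, 5% CO2; CellTiter-Glo measured in parallel.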

[10] = molecular target: mouse Estrogen Receptor alpha (Era), Esr1 (gene 13982) (UniProt P19785); assay: NVS_NR_mERa: NovaScreen (NVS) Nuclear Receptor Binding Assay for mouse Estrogen Receptor alpha (Era) (AID 2283378);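 also: hit means loss of bound radioligand signal relative to DMSO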
mouse Estrogen Receptor alpha (Era), Esr1 (gene 13982), sequence (P19785 whole entry, looked up): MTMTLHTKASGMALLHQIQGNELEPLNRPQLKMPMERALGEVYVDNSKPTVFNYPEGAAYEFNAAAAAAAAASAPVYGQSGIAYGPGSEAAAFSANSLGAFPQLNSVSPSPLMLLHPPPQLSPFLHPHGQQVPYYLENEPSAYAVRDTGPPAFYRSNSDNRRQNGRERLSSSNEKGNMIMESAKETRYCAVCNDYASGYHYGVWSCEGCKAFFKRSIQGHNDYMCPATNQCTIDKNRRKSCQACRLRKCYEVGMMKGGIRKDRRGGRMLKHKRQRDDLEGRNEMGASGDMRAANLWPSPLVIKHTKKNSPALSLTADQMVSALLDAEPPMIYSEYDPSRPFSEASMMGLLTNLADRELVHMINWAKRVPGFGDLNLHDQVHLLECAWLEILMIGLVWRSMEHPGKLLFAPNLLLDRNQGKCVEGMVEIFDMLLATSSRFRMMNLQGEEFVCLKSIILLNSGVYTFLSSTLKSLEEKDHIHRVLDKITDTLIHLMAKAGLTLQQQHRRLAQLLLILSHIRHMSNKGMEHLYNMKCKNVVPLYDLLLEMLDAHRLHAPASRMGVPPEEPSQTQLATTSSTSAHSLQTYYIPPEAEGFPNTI
In short: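 Cell-free radioligand binding with extracted mouse Era protein; competitive displacement of radiolabelled ligand, read by filter-based scintillation counting 18 hours after dosing. Loss of signal versus DMSO baseline taken as binding; single screening concentration 25 uM, actives followed in concentration series.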

## CCCC(O)C(O)CO (stereo not given)
[1]
  outcome: inactive

## CCOC(=O)C=Cc1ccccc1
[1]
  outcome: inactive

## CCOCN(C(=O)CS(=O)(=O)O)c1c(C)cccc1CC
[1]
  outcome: inactive

## COC(=O)OC
[1]
  outcome: inactive

## CCOC(=O)CC(=O)OCC
[1]
  outcome: inactive

## CC1CCC(C(C)C)C(OC(=O)c2ccccc2N)C1 (stereo not given)
[2]
  AC50: 45.5 µM (active) and 38.5 µM (active)
[3]
  AC50: 76.3 µM (active)
  outcome: inactive
[4]
  AC50: 23 µM (active)
[5]
  outcome: inactive
[6]
  AC50: 45.5 µM (active) and 34.7 µM (active)
[7]
  AC50: 42.8 µM (active)
[8]
  AC50: 31.7 µM (active)
  outcome: inactive
[9]
  outcome: inactive

## Cc1ccc(O)c(C(C)(C)C)c1
[1]
  outcome: inactive

## CCCCCCCCCCCCCCCC(=O)OC/C=C(C)/C=C/C=C(C)/C=C/C1=C(C)CCCC1(C)C
[1]
  outcome: inactive

## C[Si](C)O[Si](C)C
[1]
  outcome: inactive

## COc1ccc(OC)c(N=Nc2c(O)ccc3ccccc23)c1
[1]
  AC50: 0.107 µM (active)

## CC(C)CCCCCCOC(=O)c1ccc(C(=O)OCCCCCCC(C)C)c(C(=O)OCCCCCCC(C)C)c1
[1]
  outcome: inactive

## Cc1ccc(S(=O)(=O)C(I)I)cc1
[1]
  AC50: 1.19 µM (active)

## O=C1C[C@@H]2OCC=C3CN4CC[C@]56c7ccccc7N1[C@H]5[C@H]2[C@H]3C[C@H]46 (tested in a mixture with another compound)
[2]
  outcome: inactive
[3]
  outcome: inactive
[4]
  AC50: 41.2 µM (active)
  outcome: inactive
[5]
  AC50: 36.6 µM (active)
  outcome: inactive
[6]
  outcome: inactive
[7]
  outcome: inactive
[8]
  outcome: inactive
[9]
  outcome: inactive

## Oc1cc[c]([Hg][Cl])cc1
[2]
  AC50: 20.9 µM (active) and 10.7 µM (active)
[3]
  AC50: 13.9 µM (active)
  outcome: inactive
[4]
  AC50: 41.6 µM (active) and 18.9 µM (active)
[5]
  AC50: 30.1 µM (active) and 35.2 µM (active)
[7]
  AC50: 39.2 µM (active) and 17.4 µM (active)
[8]
  AC50: 25.3 µM (active) and 10.5 µM (active)
[9]
  AC50: 41 µM (active) and 19.2 µM (active)

## CS(=O)(=O)c1ccc([C@@H](CC2CCCC2)C(=O)Nc2cnccn2)cc1Cl
[1]
  AC50: 7.12 µM (active)

## CCCCCCCCCCCCCCCCCC(=O)OCC(CC)CCCC (stereo not given)
[1]
  outcome: inactive

## c1ccc(C[P+](c2ccccc2)(c2ccccc2)c2ccccc2)cc1
[1]
  AC50: 16.7 µM (active)

## C1CNCCN1
[1]
  outcome: inactive

## N#CC(C#N)=NNc1cccc(Cl)c1
[10]
  outcome: inactive
[2]
  AC50: 20.8 µM (active)
[3]
  AC50: 2.66 µM (active)
[4]
  outcome: inactive
[5]
  AC50: 1.24 µM (active)
[6]
  AC50: 6.28 µM (active)
[7]
  AC50: 26.7 µM (active)
[8]
  AC50: 46.1 µM (active)
[9]
  AC50: 13.8 µM (active)

## CCCCON=O
[2]
  outcome: inactive

## COc1cccc(O)c1
[1]
  outcome: inactive

## CCCCC(CC)COC(=O)c1ccccc1C(=O)O (stereo not given)
[1]
  outcome: inactive

## C=CCSSCC=C
[2]
  outcome: inactive
[3]
  outcome: inactive

## CC(C)(C)CC(C)(C)c1ccc(OCCOCC[N+](C)(C)Cc2ccccc2)cc1
[1]
  outcome: inactive

## [Cl][Dy]([Cl])[Cl]
[1]
  outcome: inactive

## CC(CC(C#N)(c1ccccc1)c1ccccc1)N(C)C (stereo not given)
[2]
  outcome: inactive

## ClC1=C(Cl)C2(Cl)C(CBr)CC1(Cl)C2(Cl)Cl (stereo not given)
[2]
  AC50: 73.5 µM (active)
  outcome: inactive
[3]
  outcome: inactive
[4]
  AC50: 63.4 µM (active) and 20.2 µM (active)
[5]
  outcome: inactive
[6]
  outcome: inactive
[8]
  AC50: 36.3 µM (active)
  outcome: inactive
[9]
  outcome: inactive

## N#CCBr
[2]
  outcome: inactive
[3]
  outcome: inactive
[4]
  outcome: inactive
[5]
  outcome: inactive

## CC[N+](CC)(CC(=O)Nc1c(C)cccc1C)Cc1ccccc1
[1]
  outcome: inactive

## CN(c1nccc(=O)[nH]1)C1CCN(c2nc3ccccc3n2Cc2ccc(F)cc2)CC1
[1]
  outcome: inactive
